KB-V1 MDR tox – kills drug-selected multidrug resistant KB-V1 cells. KB-V1 MDR cells viability, CellTiter-Glo, 72 h. Potency, µM (top dose mostly 46.1 µM), actives largely listed as cytotoxic. 400,000 compounds, 3.4% hits. AID 1347076; note: nearly all actives have a fitted effect of over 60% in size
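Compound-treated KB-V1 multidrug-resistant cells, 72 h, 37 degrees C; viability by CellTiter-Glo. Fitted qHTS curves give the values.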
KB-3-1 tox – kills parental KB-3-1 adenocarcinoma cells; AID 1347075; 400,000 compounds, 1.4% hits; KB-3-1 viability, CellTiter-Glo ATP luminescence, 72 h; Potency, µM (series often up to 46.1 µM), actives largely listed as cytotoxic; note: nearly all actives have a fitted effect of over 60% in size
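KB-3-1 parental drug-naive adenocarcinoma cells in DMEM/10% FBS, incubated 72 h at 37 C with pin-transferred compounds across a concentration series. Viability by CellTiter-Glo luminescence; concentration-response curves fitted after normalization.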
RGS4 inhibitor – inhibitors of human regulator of G protein signaling 4; P49798; Transcreener GDP fluorescence polarization, RGS4-accelerated GTP hydrolysis; Potency, µM (highest dose often 114 µM), hits mostly inhibitors; 390,000 compounds, 0.039% hits; AID 504845; note: nearly all actives have a fitted effect of over 75% in size
Target sequence (P49798 whole entry, looked up): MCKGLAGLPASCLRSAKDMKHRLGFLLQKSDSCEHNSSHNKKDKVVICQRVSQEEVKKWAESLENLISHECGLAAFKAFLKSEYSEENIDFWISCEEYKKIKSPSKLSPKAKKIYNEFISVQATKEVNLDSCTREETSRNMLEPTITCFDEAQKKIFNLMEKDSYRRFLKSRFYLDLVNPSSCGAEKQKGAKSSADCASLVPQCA
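MLSMR compounds (23 nl, pin-transferred) preincubated 10 min at room temperature with a 500nM (2x) first reagent, then RGS4 at 900nM (2x) plus Transcreener GDP mix added; fluorescence polarization (620/688 nm) read before and after 90 min at 30 °C.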
TSG101-PTAP inh – blocks PTAP/TSG101 interaction to inhibit HIV-1 budding | Potency, µM (top dose mostly 115 µM), hits mostly inhibitors | Q99816 | Fluorescence polarization, FITC-PTAP peptide / Tsg101 binding | 340,000 tested, under 10 active; active = well fitted inhibition curve with a large enough effect in the main read-out, with a control signal flat, not every such curve was filed as active; inconclusive = small, poorly fitted or top-dose-only effect, or effect the other way, or a change in a side signal; inactive = no such curve, though single readings can be large or run the other way
Target sequence (Q99816 whole entry, looked up): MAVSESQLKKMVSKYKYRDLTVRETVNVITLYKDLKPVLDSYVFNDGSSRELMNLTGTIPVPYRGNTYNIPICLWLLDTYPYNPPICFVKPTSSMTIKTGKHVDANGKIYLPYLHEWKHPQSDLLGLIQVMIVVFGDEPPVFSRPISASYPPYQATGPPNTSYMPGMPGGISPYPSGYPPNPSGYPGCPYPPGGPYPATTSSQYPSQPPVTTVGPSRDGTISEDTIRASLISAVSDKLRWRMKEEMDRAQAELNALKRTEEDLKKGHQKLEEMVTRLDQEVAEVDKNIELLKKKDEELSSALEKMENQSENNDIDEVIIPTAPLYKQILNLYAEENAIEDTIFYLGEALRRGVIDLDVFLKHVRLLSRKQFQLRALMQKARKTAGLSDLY
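Tsg101 binding domain (10 uM final) was mixed with compound and a FITC-labeled PTAP peptide (50 nM final) in HEPES pH 7.5 buffer with NaCl, Tween 20, EDTA and TCEP; fluorescence polarization was read after 20 min at r.t.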
MCF10A rerep – induces DNA re-replication in MCF 10a normal breast cells; MCF 10A DNA re-replication, Hoechst nuclear intensity, 48 h; Potency, µM (top dose mostly 46.1 µM), most hits filed as activators; 350,000 compounds, 2.9% hits; note: nearly all actives have a fitted effect of over 50% in size
SW480 rerep – DNA re-replication induction in SW480 cells | SW480 DNA re-replication, Hoechst DNA content imaging, 48 h | 340,000 compounds, 1.8% hits | Potency, µM (top dose mostly 46.1 µM), most hits filed as activators; note: nearly all actives have a fitted effect of over 55% in size
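250 cells/well; 23 nL cpd via pin tool; 48 hr, 37 C, 5% CO2; Hoechst 40 min; imager read of total nuclear intensity, ex 405/em 500-530 nm.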
Each line names hits and unclear results; the compound was inactive in the other large screens. Sampled rows, rich in hits. Any-hit rate of the full collection: about 6.6%. Unless noted, calls come from the whole dose curve; as a rule, active = well fitted curve in the direction sought with a large enough effect; inconclusive = small, poorly fitted or top-dose-only effect, or another doubt; inactive = no such curve, though single readings can be large; an effect the other way counts as inactive or inconclusive.

O=C(Cc1cccs1)NCCS(=O)(=O)N1CCN(c2ccccc2F)CC1	KB-V1 MDR tox inconclusive, KB-3-1 tox 12µM, MCF10A rerep 16µM, SW480 rerep 23µM
Cc1sc(NC(=O)c2ccco2)c(C(c2ccncc2)N2CCOCC2)c1C (configuration not stated)	none
COc1ccccc1OC(C)C(=O)Nc1ccc(-c2nc3ccccc3s2)cc1 (configuration not stated)	none (no result: TSG101-PTAP inh, MCF10A rerep, SW480 rerep)
Cc1ccc(S(=O)(=O)N2CCCCC2CCNC(=O)C(=O)NCC2CCCO2)cc1 (configuration not stated)	KB-V1 MDR tox 5.8µM
CCOC(=O)c1c(NC(=O)c2nn(CC)cc2Br)c(C#N)nn1-c1ccccc1	KB-V1 MDR tox 16µM (no result: TSG101-PTAP inh)
COc1ccccc1NC(=O)C1=C(C)Nc2c(C(=O)Nc3cccc(C)c3)cnn2C1c1ccccc1Cl (configuration not stated)	none (no result: KB-V1 MDR tox, KB-3-1 tox, TSG101-PTAP inh, MCF10A rerep, SW480 rerep)
O=C(CNC(=O)c1cccnc1)c1ccc(F)cc1	none (no result: RGS4 inhibitor, TSG101-PTAP inh, MCF10A rerep, SW480 rerep)
O=c1oc2cc(Oc3ccc(C(F)(F)F)cc3[N+](=O)[O-])ccc2c2c1CCC2	KB-V1 MDR tox 20.6µM, MCF10A rerep inconclusive
Cc1ccc(C)c(Nc2nc(-c3ccccc3)c3cc(Br)ccc3n2)c1	none (no result: TSG101-PTAP inh, MCF10A rerep, SW480 rerep)
CCN(CC)S(=O)(=O)c1ccc2c(c1)c(=O)c(C(=O)N1CCN(c3cccc(C)c3)C(C)C1)cn2C (configuration not stated)	none (no result: TSG101-PTAP inh, MCF10A rerep, SW480 rerep)
COC(=O)C1=C(C)NC2=C(C(=O)c3ccccc32)C1c1cccc(OC)c1 (configuration not stated)	MCF10A rerep inconclusive
CCN(CC)CCNCC(O)(c1ccc(Cl)cc1)c1ccc(Cl)cc1	SW480 rerep inconclusive
COc1cccc(C(=O)COC(=O)C(C)N2C(=O)c3ccccc3C2=O)c1 (configuration not stated)	MCF10A rerep inconclusive, SW480 rerep inconclusive
CN(CC(=O)Nc1ccc(S(=O)(=O)N2CCCC2)cc1)Cc1cccc(Cl)c1Cl	KB-V1 MDR tox 18µM, KB-3-1 tox inconclusive, MCF10A rerep inconclusive (no result: SW480 rerep)
O=C(Nc1cccnc1)c1ccc(COc2cc(Cl)ccc2Cl)o1	KB-V1 MDR tox 23µM, KB-3-1 tox inconclusive, MCF10A rerep inconclusive
CC(C)OCCCNC(=S)N1CCC(C(=O)c2ccc(Cl)cc2)CC1	KB-V1 MDR tox 8.2µM, RGS4 inhibitor inconclusive, MCF10A rerep inconclusive
COc1ccc2[nH]c3c(NCCCOC(C)C)ncnc3c2c1	KB-V1 MDR tox inconclusive, SW480 rerep inconclusive
CCOc1ccccc1N1CC(c2nc3ccccc3n2CCOc2ccccc2OC)CC1=O (configuration not stated)	KB-V1 MDR tox inconclusive (no result: TSG101-PTAP inh, MCF10A rerep, SW480 rerep)
COc1cc(OC)c(NC(=O)Nc2cccc(OCc3cc(=O)n4ccccc4n3)c2)cc1Cl	none (no result: KB-V1 MDR tox, KB-3-1 tox, TSG101-PTAP inh, MCF10A rerep, SW480 rerep)
CCC(=O)N(CCC(c1ccccc1)c1ccco1)Cc1cccs1 (configuration not stated)	KB-V1 MDR tox inconclusive, RGS4 inhibitor inconclusive, MCF10A rerep 11µM
CCN(CC)C(=O)c1c(NC(=O)c2ccccc2F)sc2c1CCC(C(C)(C)C)C2 (configuration not stated)	none (no result: TSG101-PTAP inh, MCF10A rerep, SW480 rerep)
Cc1c(Cl)cccc1NC(=O)C(C)n1nc(C)c2c(C)n(-c3ccccc3)nc2c1=O (configuration not stated)	none (no result: TSG101-PTAP inh, MCF10A rerep, SW480 rerep)
Cc1cccc(N2C(=O)CSC23C(=O)N(Cc2cccc(C(F)(F)F)c2)c2ccccc23)c1 (configuration not stated)	KB-3-1 tox inconclusive (no result: TSG101-PTAP inh, MCF10A rerep, SW480 rerep)
CCC1=Nc2cc(C(=O)NC3CCCC3)ccc2Sc2ccc(Br)cc21	none (no result: KB-V1 MDR tox, KB-3-1 tox, TSG101-PTAP inh, MCF10A rerep, SW480 rerep)
COCCn1c(=N)c(S(=O)(=O)c2ccc(F)cc2)cc2c(=O)n3ccccc3nc21	KB-3-1 tox inconclusive, MCF10A rerep 18.4µM, SW480 rerep 20.6µM
CC1(C(=O)NCc2ccc(Cl)cc2)CCN1C(=O)Cc1ccc(Cl)cc1Cl (configuration not stated)	none (no result: RGS4 inhibitor, TSG101-PTAP inh, MCF10A rerep, SW480 rerep)
O=C(c1ccc(CN2CCOCC2)cc1)N1CCC(Cc2ccccc2)CC1	KB-V1 MDR tox 21µM, MCF10A rerep inconclusive
O=C(c1ccc(N2CCN(S(=O)(=O)c3ccccc3)CC2)c([N+](=O)[O-])c1)N1CCOCC1	KB-V1 MDR tox 3.66µM
COc1ccccc1-n1c(C)cc(/C=C2/C(=N)N3C(=NC2=O)SN=C3S(C)(=O)=O)c1C	MCF10A rerep inconclusive
CCN(CC)CCCC(C)Nc1c2ccc(Cl)cc2nc2ccc(OC)cc12 (configuration not stated)	RGS4 inhibitor 21µM (no result: KB-V1 MDR tox, KB-3-1 tox, TSG101-PTAP inh, MCF10A rerep, SW480 rerep)
CCc1ccc(/C=N/NC(=O)c2cc(-c3cccc([N+](=O)[O-])c3)n[nH]2)cc1	KB-V1 MDR tox inconclusive, KB-3-1 tox inconclusive, MCF10A rerep 5.17µM, SW480 rerep 23.1µM
OC(C[n+]1ccccc1Cl)c1ccccc1 (configuration not stated)	KB-3-1 tox inconclusive (no result: RGS4 inhibitor, TSG101-PTAP inh, MCF10A rerep, SW480 rerep)
CCC(NC(=O)c1ccccc1O)c1ccccc1 (configuration not stated)	KB-V1 MDR tox 16.4µM
Cc1cccc(NC(=O)CN(CC2CCCO2)C(=O)c2oc3ccc(F)cc3c2C)c1C (configuration not stated)	KB-V1 MDR tox 5.2µM
CC(C)CCOP(=O)(c1ccc(N(C)C)cc1)C(O)c1ccccc1F (configuration not stated)	KB-V1 MDR tox 15µM
Cc1cc(=O)[nH]c(SCCOc2ccc(OC(C)C)cc2)n1	none
CCCCn1c(SCC(=O)NCc2ccco2)nc2ccc(N3CCOCC3)cc2c1=O	KB-V1 MDR tox 2.1µM, MCF10A rerep inconclusive
Cc1cccc(NC(=O)c2ccc(OCC3CCCO3)cc2)c1C (configuration not stated)	KB-V1 MDR tox 21µM
Cc1nnc(N2CCC(C(=O)N3CCCCC3)CC2)c2nn(-c3ccccc3)c(C)c12	none (no result: TSG101-PTAP inh, MCF10A rerep, SW480 rerep)
CN(Cc1cccs1)C(=O)c1cccc(S(=O)(=O)N2CCCCCC2)c1	KB-V1 MDR tox 18µM
CCN(CC(=O)Nc1ccccc1OC)C(=O)COc1ccc2ccccc2c1	KB-V1 MDR tox 15µM
O=C(NCCCN1CCN(CCCNC(=O)c2ccccc2F)CC1)c1ccccc1F	SW480 rerep 7.3µM
COc1ccc(NC(=O)CN(c2cccc(C)c2C)S(=O)(=O)c2ccccc2)cc1OC	KB-V1 MDR tox inconclusive (no result: TSG101-PTAP inh, MCF10A rerep, SW480 rerep)
O=C(c1nnsc1S(=O)c1ccc(Cl)cc1)N1CCOCC1 (configuration not stated)	KB-V1 MDR tox 13µM, KB-3-1 tox inconclusive, RGS4 inhibitor inconclusive
COc1cc2c(cc1OC)C(C)N(C(=O)c1cc(Cl)nc(Cl)c1)CC2 (configuration not stated)	KB-3-1 tox inconclusive, MCF10A rerep 9.2µM, SW480 rerep 8.2µM
O=C(Cn1c(=O)n(-c2ccc(Cl)cc2)c(=O)c2c3c(sc21)CCCCC3)Nc1cccc(Cl)c1	none (no result: TSG101-PTAP inh, MCF10A rerep, SW480 rerep)
COc1ccc(C)cc1NC(=O)c1cc2c(s1)CCC2	KB-V1 MDR tox inconclusive

Screens (PubChem BioAssay)
